In the library only some 2.3% were active in any assay of this set; here they are far more common.
GLD-1 TGE inh = GLD-1-TGE RNA interaction inhibition (C. elegans); Q17339; purified GLD-1 + fluorescein TGE RNA, fluorescence polarization; inhibition, % at 5.96 µM; 320,000 tested, 0.44% active;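 active = percent inhibition above a per-plate cutoff, the plate mean of test compounds plus 3 SD, cut at about 30% in these data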
Target sequence (Q17339 whole entry, looked up): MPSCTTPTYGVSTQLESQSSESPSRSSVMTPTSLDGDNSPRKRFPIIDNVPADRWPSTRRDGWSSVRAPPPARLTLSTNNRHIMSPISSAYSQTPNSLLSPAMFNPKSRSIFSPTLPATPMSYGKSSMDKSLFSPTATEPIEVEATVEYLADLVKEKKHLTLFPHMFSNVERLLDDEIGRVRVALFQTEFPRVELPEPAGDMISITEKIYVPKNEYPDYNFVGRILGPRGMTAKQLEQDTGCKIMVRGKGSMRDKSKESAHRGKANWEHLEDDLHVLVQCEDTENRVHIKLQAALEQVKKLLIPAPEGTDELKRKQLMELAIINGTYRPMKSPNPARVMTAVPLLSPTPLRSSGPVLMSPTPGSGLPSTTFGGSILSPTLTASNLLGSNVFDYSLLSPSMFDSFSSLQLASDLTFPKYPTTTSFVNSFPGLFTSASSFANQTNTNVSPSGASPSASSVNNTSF
Mcl1 Noxa PPI = Mcl-1/Noxa interaction inhibition; 220,000 tested, 1.5% active; Q07820; TR-FRET Mcl-1/Noxa peptide binding, 2 h; AID 1022; inhibition, % at 21.7 µM;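 active = compounds that cut the protein-peptide binding signal by more than 50% relative to plate controls in a single-dose test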;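 note: His-tagged Mcl-1 with rhodamine Noxa BH3 peptide and terbium anti-His antibody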
BCLXL inh = blocks human Bcl-xL binding to Bim BH3 peptide | Q07817 | GST-Bcl-xL / FITC-Bim BH3 peptide fluorescence polarization | inhibition, % at 10.9 µM | 320,000 tested, 0.7% active;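 active = inhibition above the mean of all tested compounds plus 3 SD, cutoff set per campaign, cut at about 30% in these data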;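 note: inhibitors lower millipolarization by displacing the labeled peptide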
Target sequence (Q07817 whole entry, looked up): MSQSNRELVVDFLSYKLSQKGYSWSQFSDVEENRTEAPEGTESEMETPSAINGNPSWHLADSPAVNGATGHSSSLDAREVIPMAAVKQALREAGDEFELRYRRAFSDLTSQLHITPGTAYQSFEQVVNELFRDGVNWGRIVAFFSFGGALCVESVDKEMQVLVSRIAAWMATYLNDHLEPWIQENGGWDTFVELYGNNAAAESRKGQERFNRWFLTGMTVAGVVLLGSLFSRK
Bim-Mcl-1 = human Bim-Mcl-1 interaction inhibition; Q07820; Bead-based flow cytometry, Bim peptide-Mcl-1 binding; inhibition, % at 10 µM; 190,000 tested, 0.1% active; AID 1009; in the data active = inhibition above about 40%
MCL1 BIM primary = disrupts human MCL1 binding to BIM-BH3 peptide | Q07820 | GST-MCL1 / FITC-Bim-BH3 fluorescence polarization | inhibition, % at 10.9 µM | 320,000 tested, 0.68% active | AID 2057;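 active = inhibition above the mean inhibition of all tested compounds plus 3 SD, set per campaign, cut at about 40% in these data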;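 note: higher means more loss of mP so more displacement of Bim peptide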
Mcl1 Bid PPI = Mcl-1/Bid interaction inhibition; TR-FRET Mcl-1/Bid-Dy647 peptide binding, 1536-well; inhibition, % at 21.7 µM; 220,000 tested, 0.97% active;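 active = compounds that cut the binding signal by more than half at the single screening dose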;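 note: His-tagged Mcl-1 with europium anti-His antibody binding Bid BH3 peptide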
Each line names hits and unclear results; the compound was inactive in the other large screens.

COC(=O)c1ccc(N2CCCCC2)c(NC(=O)c2ccco2)c1	none (no result: Mcl1 Noxa PPI, Bim-Mcl-1, Mcl1 Bid PPI)
O=C(N/C(=C\c1ccccc1)C(=O)N1CCCCC1)c1ccco1	none (no result: Mcl1 Noxa PPI, Bim-Mcl-1, Mcl1 Bid PPI)
CCOC(=O)C1=C(N)n2c(s/c(=C\c3ccncc3)c2=O)=C(C(=O)OCC)C1c1ccncc1 (stereo not drawn)	none
Cc1cccc(C(=O)N2CCc3cc(-c4nc(NC(=O)Cn5nnc6ccccc6c5=O)sc4C)ccc32)c1	Mcl1 Noxa PPI 50.8, Mcl1 Bid PPI 66.5
O=[N+]([O-])c1ccc2c(c1)N([O-])C1(CCCCC1)[N+]2=O	Mcl1 Noxa PPI 83 (no result: GLD-1 TGE inh, BCLXL inh, Bim-Mcl-1, MCL1 BIM primary)
Cc1ccc(C(=O)C2C(c3cccs3)NC(=O)NC2(O)C(F)(F)F)cc1 (stereo not drawn)	Mcl1 Bid PPI 63
NC1=NC(=O)C2(COC(c3ccncc3)OC2)S1 (stereo not drawn)	none
CCCc1cc(=O)[nH]c(-n2[nH]c3c(c2=O)CCCC3)n1	BCLXL inh 47
CCCN1C(=O)/C(=C/c2ccc(C)o2)NC1=S	none
O=C(O)c1cccc(N2C(=O)/C(=C/c3ccc(SCc4ccc(Cl)cc4)o3)SC2=S)c1	Mcl1 Noxa PPI 89, Mcl1 Bid PPI 84 (no result: GLD-1 TGE inh, BCLXL inh, MCL1 BIM primary)
Nc1ccccc1Nc1ccccc1	Mcl1 Noxa PPI 52.4, Mcl1 Bid PPI 74.9
O=C(Nc1nc(-c2ccccc2)cs1)c1ccc2c(c1)S(=O)(=O)c1ccccc1C2=O	none
Cc1[nH]n(-c2ncc(-c3ccccc3)s2)c(=O)c1C(c1ccc(Cl)cc1)C(C#N)C#N (stereo not drawn)	Mcl1 Noxa PPI 81
Cc1ccc(C(=O)Nc2ccc(N3CCCCC3)cc2)cc1	none (no result: Mcl1 Noxa PPI, BCLXL inh, Bim-Mcl-1, MCL1 BIM primary, Mcl1 Bid PPI)
CC1CCCCC1NC(=O)CC1Oc2ccccc2NC1=O (stereo not drawn)	Mcl1 Bid PPI 52 (no result: Bim-Mcl-1)
CC(=O)Nc1ccc(N(C(=O)c2ccco2)C(C(=O)NC2CCCCC2)c2ccccc2)cc1 (stereo not drawn)	none (no result: Mcl1 Noxa PPI, Bim-Mcl-1, Mcl1 Bid PPI)
COc1cc2c(cc1OC)-c1cc(NC3CCCCCCC3)nc(=O)n1CC2	Mcl1 Bid PPI 100.1
CC(C)=C1C(=O)NN(c2ccc(F)c(Cl)c2)C1=O	none
O=C(O)CCCN1C(=O)/C(=C\c2ccc(-c3nc4ccccc4s3)o2)SC1=S	Mcl1 Noxa PPI 104, Mcl1 Bid PPI 87 (no result: Bim-Mcl-1)
COc1ccc(NC(=O)c2ccc(NC(=O)CN3CCC(C(N)=O)CC3)cc2)cc1	none (no result: Mcl1 Noxa PPI, BCLXL inh, Bim-Mcl-1, MCL1 BIM primary, Mcl1 Bid PPI)
CCOC(=O)C1C(c2ccccc2)C(C(=O)OCC)C1c1ccccc1 (stereo not drawn)	none
CC(C)CC(OC(=O)c1ccco1)C(=O)NC1CCCC1 (stereo not drawn)	none (no result: Mcl1 Noxa PPI, Bim-Mcl-1, Mcl1 Bid PPI)
O=C(c1ccccc1)N1CCN(Cc2ccccc2Br)CC1	Mcl1 Bid PPI 83.7
O=C(c1ccccc1)N1CCN(C2CC3CCC2C3)CC1 (stereo not drawn)	Mcl1 Bid PPI 57
CCCCNC(=O)c1cccc(S(=O)(=O)N2CC3(C)CC2CC(C)(C)C3)c1 (stereo not drawn)	none (no result: Mcl1 Noxa PPI, Bim-Mcl-1, Mcl1 Bid PPI)
CC/C(=N/Nc1ccc(Cl)cc1)c1cnnc(SC)n1	none
CCOc1cc(CNc2ccc(N3CCCC3)cc2)cc(Cl)c1OC	Mcl1 Noxa PPI 76
COc1ccc(/C=N/NC(=O)c2ccncc2)cc1[N+](=O)[O-]	none
CNC(=S)N/N=C1\C(=O)c2cccc3cccc1c23	none
CCCCN1C(=O)N(C)C2C1N(C)C(=O)N2CCCC (stereo not drawn)	Mcl1 Noxa PPI 62.9 (no result: Bim-Mcl-1)
CC(C)C(OC(=O)/C=C/c1ccc2c(c1)OCO2)C(=O)NC(N)=O (stereo not drawn)	none
N#CC1(C#N)C(C(N)=O)C1c1ccccc1 (stereo not drawn)	none
CCOC(=O)CN1C(=O)S/C(=C\c2ccc(-c3ccc(C(=O)O)c(Cl)c3)o2)C1=O	none (no result: Mcl1 Noxa PPI, Bim-Mcl-1, Mcl1 Bid PPI)
Nc1ccc2c(c1)N=[N+]([O-])c1cc(N)ccc1C2	none (no result: Bim-Mcl-1)
C=C(C)C(=O)Nc1cccc(C2=NOC3(C2)C[C@H](C(N)=O)N(C(=O)COc2ccc(Cl)cc2)C3)c1 (stereo partly drawn)	Mcl1 Noxa PPI 69 (no result: Bim-Mcl-1)
COC(=O)c1cc(Br)ccc1NC(=O)Nc1ccccc1	Mcl1 Noxa PPI 73
CCNc1nc(NCC)nc(C(=O)NN)n1	Mcl1 Noxa PPI 75
CCOc1c(C(N)=O)c(-c2ccccc2)c2c(=O)[nH]c3ccccc3n12	Mcl1 Bid PPI 99
COc1ccc(O)c(N)c1	Mcl1 Noxa PPI 89 (no result: GLD-1 TGE inh, BCLXL inh, MCL1 BIM primary)
C/C(=C\c1ccco1)C1C(C#N)=C(N)Oc2n[nH]c(-c3ccc(C)cc3)c21 (stereo not drawn)	none
CN1/C(=C\C=C2/SC(=S)N(CC(=O)O)C2=O)C(C)(C)c2ccccc21	BCLXL inh 35.6
FC(F)(F)c1cnc(Nc2ccc(N3CCOCC3)cc2)c(Cl)c1	Mcl1 Noxa PPI 61
Cc1c(C=O)c(Cl)n(C)c(=O)c1C#N	Mcl1 Noxa PPI 55.3, BCLXL inh 37.4
Cc1ccc(/C=C2/SC(=S)N(c3ccc(S(=O)(=O)Nc4nccs4)cc3)C2=O)cc1	Mcl1 Noxa PPI 56 (no result: Bim-Mcl-1)
CCc1ccccc1NC(=O)CSc1ccsc1[N+](=O)[O-]	Mcl1 Noxa PPI 54
O=C1NN(c2ccc(F)c(Cl)c2)C(=O)/C1=C\c1cccc(OC(=O)c2cccs2)c1	Mcl1 Noxa PPI 94
Cc1csc2nc(COC(=O)c3ccc(Cl)c([N+](=O)[O-])c3)cc(=O)n12	none (no result: Mcl1 Noxa PPI, Bim-Mcl-1, Mcl1 Bid PPI)
COc1ccc(Cn2c(CCC(=O)NCc3ccco3)nc3cccnc32)cc1	Mcl1 Noxa PPI 65
Cc1cc(C(=O)NNC(=S)NC2CCCCC2)cs1	none (no result: Mcl1 Noxa PPI, Bim-Mcl-1, Mcl1 Bid PPI)
CC1N(C)c2cc(NC(=O)c3ccco3)ccc2C1(C)C (stereo not drawn)	GLD-1 TGE inh 36
Cc1c(OCC(=O)NCC(O)c2ccccc2)ccc2c(-c3ccccc3)cc(=O)oc12 (stereo not drawn)	none (no result: Mcl1 Noxa PPI, Bim-Mcl-1, Mcl1 Bid PPI)
CCOC(=O)c1c(C)[nH]c(C2=NNC(=NC3CC3)SC2)c1C	Mcl1 Noxa PPI 64
CCCCn1c(N)c(N(CC(C)C)C(=O)C2CC(=O)N(Cc3ccccc3)C2)c(=O)[nH]c1=O (stereo not drawn)	none (no result: Mcl1 Noxa PPI, Bim-Mcl-1, Mcl1 Bid PPI)
O=Cc1ccc(-c2nc3ccccc3s2)o1	none
Cc1ccc(Cl)cc1NC(=O)COC(=O)c1ccc(COc2ccc3c(C)cc(=O)oc3c2)cc1	Mcl1 Bid PPI 57
O=C(/C=C/c1c[nH]c2ccccc12)c1ccccc1	none
COc1ccc(N2CCN(C(=O)CNC(=O)c3cccc(Br)c3)CC2)cc1	none (no result: Mcl1 Noxa PPI, Bim-Mcl-1, Mcl1 Bid PPI)
COc1ccc2cc3c(N)nn(C(=O)Cc4ccc(Cl)cc4)c3nc2c1	Mcl1 Bid PPI 66
COC(=O)c1[nH]c2ccc(Cl)cc2c1NC(=O)Oc1ccccc1	Mcl1 Noxa PPI 51
